We go through 98 compounds from PubChem BioAssay AID431 (Sanford-Burnham Center for Chemical Genomics, 2006).

Hit rate of the full screen: of about 63,000 compounds, about 1,100 (1.7%) were called active. The sample as a whole holds a higher share of actives than the screen did. Entries with a potency or affinity are not part of this list. Values without a mark were called inactive.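 The calls were made as follows: active = compounds whose percent cytotoxicity in the single-dose primary screen, scaled between solvent and toxic-drug controls, exceeds 50; inactive = the rest.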

This experiment can be described thus: viability loss of HPDE-C7K cells – cell-based, fluorescence, HTS, primary screen (AID 431).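 Also: 0% = DMSO solvent wells and 100% = doxorubicin-treated wells.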 The following applies: HPDE-C7K KRASV12 cells, Alamar Blue viability, 48 h; at 10 µM; stronger effect = higher value. Background: Resazurin is reduced to fluorescent resorufin, in cell work by metabolically active cells.
Take `Cc1ccc(CNC(=O)C2C3C=CC(C3)C2C(=O)O)cc1` (stereo not drawn): the cytotoxicity was 1.9%. Under `COc1cccc(OC)c1OCCCSc1nc(C)cc(=O)[nH]1` stands 6.8%; under `Cc1cccc(Cn2c(SCCN3CCCCC3)nc3c2c(=O)[nH]c(=O)n3C)c1`, -3.8%; under `CCCN(CCC)C(=O)C1CCN(c2cc(C)nc3c(-c4ccc(OC)c(OC)c4)c(C)nn23)CC1`, 7.2%. Regarding `Fc1cccc2sc(Nc3nnc(-c4ccccc4)o3)nc12`, the cytotoxicity was 44.8%. Under `O=C(COC(=O)c1ccc(Br)c(S(=O)(=O)N2CCOCC2)c1)NCC1CCCO1` (stereo not drawn) stands -3.7%. Then `COC(=O)c1ccccc1NC(=O)Cn1c(-c2nonc2N)nc2ccccc21`, with 41.3%.

For the compound `C=CCn1c(SCC(=O)NC(=O)NCc2ccco2)nc2sc(C)c(C)c2c1=O`, the cytotoxicity is 4.8%.

With `CCOC(=O)C1=C(N)n2c(s/c(=C\c3ccco3)c2=O)=C(C(=O)OC(C)C)C1c1ccco1` (stereo not drawn), the cytotoxicity is 0.1%. `O=C(NC1CCCCC1)n1c(=O)oc2ccccc21`: the cytotoxicity was -35.5%. On to `Cc1cc(-c2[nH]nc3c2C(c2ccsc2)C(C#N)=C(N)O3)c(C)s1` (stereo not drawn), for which the cytotoxicity was -9.2%. Under `N#Cc1c(-c2ccco2)nc(SCc2ccc(F)cc2)[nH]c1=O` stands 68.9% (active); under `Cc1cc(C(=O)CSc2nnc(Nc3ccccc3)s2)c(C)n1CC1CCCO1` (stereo not drawn), 1.1%; under `Cc1ccnc(N(C(=O)c2cccs2)C(=O)c2cccs2)c1`, -0.7%. Under `COc1ccc(OC)c(Nc2nc(N)nc(-c3cc4ccccc4o3)n2)c1` stands 1.5%. In the case of `COc1cccc(OCc2nc3ncc(Br)cc3[nH]2)c1`, the cytotoxicity was 64.8% (active). On to `Cn1nnnc1CCOCCc1nnnn1C`, for which the cytotoxicity is 14.6%. In the case of `CCN(CC)C(=O)c1csc(Nc2ccc(C)cc2)n1`, the cytotoxicity was -18.4%. Then `Cc1nnc2n1N=CC=C(c1ccccc1)S2`, with 62% (active). Turning to `CN1CCN(c2nc(Nc3cccc(C(F)(F)F)c3)nc(N3CCOCC3)n2)CC1`, the cytotoxicity was 52.3% (active). Under `CSc1nc2ccc(NS(=O)(=O)c3ccc(Cl)s3)cc2s1` stands 54.6% (active); under `O=C(CN1C(=O)c2ccccc2S1(=O)=O)NC1CCCCCC1`, 1.2%; under `CCOC(=O)N1CCN(C(=O)Cn2nc(C)c3sc4ccccc4c3c2=O)CC1`, -5%. Take `C=CCn1c(SCc2csc(C)n2)nc2scc(-c3ccc(C)o3)c2c1=O`: the cytotoxicity was 80.2% (active). Under `Cc1ccc2[nH]c3c(N4CCOCC4)ncnc3c2c1` stands 16.2%; under `Clc1ccc(Cc2noc(Cc3ccccc3)n2)cc1Cl`, -5%; under `O=C(CSc1nnc(CCc2nc3ccccc3[nH]2)n1-c1ccccc1)NCc1ccco1`, -22.8%. Under `C=CCOC(=O)c1[nH]c2c(c1C)C(=O)CC(c1cc(OC)c(OC)c(OC)c1)C2` (stereo not drawn) stands -9.9%; under `O=C(O)c1ccc(CSc2n[nH]c(-c3ccco3)n2)cc1`, -2.9%; under `COc1ccc(S(=O)(=O)n2nc(OC(=O)c3ccccc3)cc2N)cc1`, 0%. Under `CCOC(=O)c1ccc(NC(=O)CN2CCc3ccccc3C2)cc1` stands 53.1% (active); under `O=c1n(Cc2ccccc2Cl)c2sc3c(c2c2ncnn12)CCCC3`, -12.2%; under `CCOC(=O)N1CCC(NC(=O)c2cc(C(=O)Nc3ccc(OCC)cc3)ccc2CO)CC1`, 1.5%. As for `N#CC1=C2SCN(Cc3ccccc3)CN2C(=O)CC1c1cccs1` (stereo not drawn), the cytotoxicity is -0.4%. Then `CCOC(=O)CSC1=C(C#N)C(c2ccccc2OC)CC(=O)N1` (stereo not drawn), with 30.7%.

For the compound `Cc1ccc2c(c1)[nH]c1c(N3CCN(Cc4ccccc4)CC3)ncnc12`, the cytotoxicity was 107% (active).

As to `COc1cccc2sc(Nc3nnc(-c4cccs4)o3)nc12`, the cytotoxicity is 59.6% (active). For `CCOC(=O)C1CCN(C(=O)C2CC(=O)N(c3ccc(C)cc3)C2)CC1` (stereo not drawn), the cytotoxicity was -13.4%. Then `CCOC(=O)c1cccc(Nc2nc(C)cc(C)n2)c1`, with 0.1%. Then `Cc1cc(NC(=O)CSc2nc(-c3ccccc3)cs2)no1`, with -7.6%; and `Cc1ccc(C(=O)Nc2ncc(Cc3ccc(F)cc3)s2)o1`, with 61.5% (active); and `O=C(c1ccco1)N1CCN(C(=O)N2c3ccccc3Sc3ccccc32)CC1`, with 74.4% (active). Under `CN(C)CCC(=O)c1ccc(Cl)cc1` stands 13.3%; under `CCc1nnc(NC(=O)CSc2nnc(Cc3ccccc3)n2-c2ccccc2)s1`, -4.7%. Consider `O=C(CC(NS(=O)(=O)c1ccc(Cl)cc1)c1ccco1)NCc1cccnc1` (stereo not drawn), for which the cytotoxicity was -10.2%.

Regarding `CCOC(=O)Cc1c(C)c2ccc(N(CC)CC)cc2oc1=O`, the cytotoxicity is -21.9%. Under `CCN(CC)c1ccc(NC(=O)c2ccc(NC(=O)C3CCCO3)cc2)c(C)c1` (stereo not drawn) stands -1.3%; under `COc1ccccc1NC(=O)N1CCCC1C(=O)Nc1nnc(C(C)C)s1` (stereo not drawn), 4.6%. Under `COc1ccc(N=c2oc3cc(O)ccc3cc2C(=O)NCC2CCCO2)cc1` (stereo not drawn) stands -0.1%; under `N#Cc1c(/N=C/c2ccco2)oc(-c2ccccc2)c1-c1ccccc1`, 78.7% (active); under `O=C(COc1ccccc1)N1CCN(c2ncnc3c2cnn3-c2ccccc2)CC1`, 5.3%.

With `COc1ccc(NS(=O)(=O)c2cc(OC)ccc2NC(=O)c2cc(C)oc2C)cc1`, the cytotoxicity is 48.5%. Take `COc1ccc2cc(CN(Cc3ccco3)C(c3nnnn3C3CCCCC3)C(C)C)c(=O)[nH]c2c1` (stereo not drawn): the cytotoxicity is 1.3%. Then `CCSC1=C(C#N)C(c2ccccc2OC)CC(=O)N1` (stereo not drawn), with -0.5%; and `O=[n+]1c2c(n([O-])c3cc(F)ccc31)CCCC2`, with 0.3%; and `NC(=O)c1ccccc1NC(=O)CCc1ccccc1`, with 3.2%. In the case of `O=C(NCc1ccccn1)C1CCCN(S(=O)(=O)c2ccc(Br)cc2)C1` (stereo not drawn), the cytotoxicity is -8.1%. Then `Cc1ccccc1OCC(O)Cn1c(N2CCN(c3ccccc3)CC2)nc2c1c(=O)[nH]c(=O)n2C` (stereo not drawn), with 78.8% (active); and `Cc1nc(NS(=O)(=O)c2cccs2)c2c3c(sc2n1)CCC3`, with 10.8%. Under `O=C(Nc1ccc2c(c1)OCCO2)c1ccc(Br)c(S(=O)(=O)N2CCOCC2)c1` stands -7.9%.

For `CC1(C(=O)NC2CCCC2)CCC(=O)N1CCC1=CCCCC1` (stereo not drawn), the cytotoxicity was -21.1%.

`Cc1ccc(C)n1-c1ncn[nH]1`: the cytotoxicity is 1.3%. In the case of `CCCCOC(=O)CSC1=C(C#N)C(c2ccc3c(c2)OCO3)CC(=O)N1` (stereo not drawn), the cytotoxicity was 21.6%. Turning to `Cc1cccnc1Nc1nc(-c2ccc(O)cc2O)cs1`, the cytotoxicity was 78% (active).

For the compound `O=C(CSc1nnnn1-c1ccc2c(c1)OCCO2)c1cccc2c1OCCO2`, the cytotoxicity was 10.2%.

In the case of `CC1(C)CC(=O)c2cc(C(=O)N3CCN(CCO)CC3)c(=O)n(-c3ccc(Cl)cc3)c2C1`, the cytotoxicity was -8.4%. Take `COc1ccc(C)cc1NC(=O)c1nnn(Cc2cc(C)ccc2C)c1N`: the cytotoxicity is -4%. In the case of `O=C(O)CCC(=O)N1CCN(c2cccc(Cl)c2)CC1`, the cytotoxicity was -6.3%.

On to `COCCNC(=O)C(c1ccc(C)o1)N(C(=O)c1snc(C(N)=O)c1N)c1cccc(C)c1` (stereo not drawn), for which the cytotoxicity is -12.1%. Then `COC(=O)Cc1cc(=O)n(-c2nc3ccccc3[nH]2)[nH]1`, with 4.2%; and `CCOc1ccccc1N(CC(=O)NCc1ccc(OC)cc1)S(C)(=O)=O`, with -11.2%; and `O=C(COC(=O)c1cccc(S(=O)(=O)N2CCc3ccccc32)c1)NC1CCS(=O)(=O)C1` (stereo not drawn), with 23.6%. Regarding `CC1(C)CC(=O)c2cnc(NC(=O)CCc3ccccc3)nc2C1`, the cytotoxicity was -12.6%. On to `CC(NC(=O)Nc1nccs1)(C(F)(F)F)C(F)(F)F`, for which the cytotoxicity is -3.9%. Under `Cn1c(=O)oc2cc(S(=O)(=O)NCCc3ccccc3)ccc21` stands -10.4%; under `c1csc(-c2nn3c(C4COc5ccccc5O4)nnc3s2)c1` (stereo not drawn), -1.6%. Turning to `CCn1c(=N)n(CC(O)c2ccco2)c2ccccc21` (stereo not drawn), the cytotoxicity is -9.8%. Then `COc1ccc(NC(=O)N2CCCCC2)cc1`, with -3.1%; and `COc1cc(C)c(C#N)c(OC)n1`, with 0%; and `CCOC(=O)c1c(NC(=O)c2nn(CC)cc2Br)sc2c1CCCCC2`, with 16.9%. For `CCCCCCOc1ccc(C(=O)n2cnc(N)n2)cc1`, the cytotoxicity was 82.6% (active). Then `COc1cc(-c2csc(C)n2)ccc1O`, with -3.1%. Turning to `CN(C(=O)c1ccc2c(=O)n3c(nc2c1)CCCCC3)c1ccccc1`, the cytotoxicity is -5.5%.

As for `CCCCOc1ncnc2c1[nH]c1ccc(F)cc12`, the cytotoxicity is 5%.

As to `Cc1ccc(C2(C(F)(F)F)NC(=O)N3CCN=C3S2)cc1` (stereo not drawn), the cytotoxicity is 76.6% (active). With `CC1(C)CC(=O)c2cnn(-c3nc4ccccc4[nH]3)c2C1`, the cytotoxicity was -19%. For `CC(C)c1ccc2oc(-c3ccc(N)cc3)nc2c1`, the cytotoxicity is -11.3%.

Turning to `COc1ccc(C(=O)CSc2nnc(-c3ccco3)n2C)cc1`, the cytotoxicity was 5.8%. Under `O=C(Nc1cnn(Cc2ccc(F)cc2)c1)c1cc2nc(-c3ccco3)cc(C(F)(F)F)n2n1` stands 48.5%. Then `O=C(Cc1cccs1)N1CCCC(c2nc3c(nnn3Cc3ccc(F)cc3)c(=O)[nH]2)C1` (stereo not drawn), with 8.4%; and `C=CCNc1nc(-c2sc(NC(C)=O)nc2C)cs1`, with 33%. Under `Cc1cc2nc(NC3=NCN(Cc4ccc5c(c4)OCO5)CN3)nc(C)c2cc1C` stands 90% (active). With `O=C(NCCCN1CCN(c2ccccc2F)CC1)Nc1ccc(F)cc1`, the cytotoxicity is -10.3%.

For `c1ccc(Cn2nnnc2CN2CCN(Cc3ccc4c(c3)OCO4)CC2)cc1`, the cytotoxicity is -0.4%. Under `COc1ccc(N2C(=O)CC(Sc3nccc(C)n3)C2=O)cc1` (stereo not drawn) stands 9.4%.

For `C=CCn1c2ccccc2c2nnc(SCCCn3c(=O)[nH]c4ccccc43)nc21`, the cytotoxicity is 68.6% (active). Then `COc1cc(C2=NOC(C(=O)NCc3ccco3)C2)cc(OC)c1OC` (stereo not drawn), with 10.5%; and `COc1ccc(-c2nc(C#N)c(NCCCN3CCOCC3)o2)cc1`, with 0.5%.
